# Measurements: PubChem BioAssay (EPA / NIEHS)
# Records with an inconclusive call do not appear. Active and inactive are the calls of the source. Rule for the calls, unless noted: active = hit-call score of the fitted dose curve at least 0.9, where 1 is the maximum; inconclusive = response in the unintended direction; inactive = score below 0.9.
# Key:
# [1] = target: Nucleoli Translocation, AR (gene 367) (UniProt P10275); test: UPITT_HCI_U2OS_AR_TIF2_Nucleoli_Antagonist: University of Pittsburgh U2OS Androgen Receptor-Transcriptional Intermediary Factor 2 (AR-TIF2) Antagonism High Content Imaging Assay for Nucleoli Translocation (AID 2283997)
# Procedure, shortened: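 Compounds are added at 20 uM final concentration in 0.2% DMSO to U2OS cells carrying AR-RFP and TIF2-GFP fusions. Nucleolar AR-RFP fluorescence is then quantified by automated imaging. Antagonism is fitted positively against DHT baseline.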
# [2] = TOX21_TR_RXR_BLA_Antagonist_Followup_viability: Viability Assessment in the Tox21 Thyroid Hormone Receptor beta Retinoid X Receptor alpha (RXRa) Antagonism Beta-lactamase (BLA) Follow-Up Assay (AID 2283979)
# Procedure, shortened: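 RXRa-bla HEK293T cells (2,500/well, phenol red-free DMEM, 2% charcoal-stripped FBS) were attached 5 h, then exposed to compounds at 11 concentrations in triplicate for 16 h at 37C. Viability measured by CellTiter-Glo ATP luminescence, bidirectional fitting versus DMSO.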
# DIO1 (gene 1733) = test: CCTE_GLTED_hDIO1: CCTE's human Deiodinase 1 (DIO1) Inhibition Assay, Great Lakes Toxicology and Ecology Division (GLTED) Lab (AID 2283987);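 note: isolated human DIO1 enzyme in a cell-free setup rather than cells; enzyme activity read as free iodide liberated from substrate via Sandell-Kolthoff colorimetry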
# Method: CCTE_GLTED_hDIO1 is a cell-free, single-readout assay designed to test the inhibitory activity of chemicals toward human iodothyronine Deiodinase type 1 (DIO1) enzyme. Enzyme is incubated in presence of test chemical for 3 hours during which uninhibited enzyme liberates free iodide from substrate. Free iodide is measured in a second step using the Sandell-Kolthoff method.CCTE_GLTED_hDIO1 is the assay component measured from the CCTE_GLTED_hDIO1 assay. It is designed to make measurements of enzyme activity, a form of enzyme reporter, as detected with absorbance signals by spectrophotometry.Data from the assay component CCTE_GLTED_hDIO1 was analyzed into 1 assay endpoint. This assay endpoint, CCTE_GLTED_hDIO1, was analyzed in the positive analysis fitting direction relative to DMSO as the negative control and baseline of activity. Using a type of enzyme reporter, loss-of-signal activity can be used to understand changes in the enzymatic activity as they relate to the gene DIO1. Furthermore, this assay endpoint can be referred to as a primary readout, because the performed assay has only produced 1 assay endpoint. To generalize the intended target to other relatable targets, this assay endpoint is annotated to the 'deiodinase' intended target family, where the subfamily is 'deiodinase Type 1'.
# […] assay, developed at Great Lakes Toxicology and Ecology Division (GLTED) within the EPA's Center for Computational Toxicology and Exposure (CCTE), is designed to test the chemicals' ability to inhibit DIO1. Assay is based on iodide release measured by the Sandell-Kolthoff method and is run in 96-well plate format with assay plates run in triplicate (n=3). The method used for the deiodinase assay was largely based on Renko et al. (2012, 2015). These works describe the utilization of the SK reaction to measure deiodinase-liberated iodide in a 96-well-plate format. The SK reaction is based on the reduction of the yellow-colored cerium IV to the non-colored cerium III by arsenic, with the rate of this reaction increased in the presence of iodide in a concentration-dependent manner (Sandell and Kolthoff, 1937). Iodinated test chemicals can interfere as competitive inhibitors, or if the stock chemical has contaminating free-iodide present. Other chemicals, e.g.: nitrite, iron, and thiocyanate can interfere with the Sandell-Kolthoff reaction (see Sandell and Kolthoff, 1937).
# [3] = CCTE_Harrill_HTTr_Viability_PRF_DMEM_24hr: (Pilot) CCTE's 24-hour Cell Viability Assessment for the High-Throughput Transcriptomics (HTTr) Platform, in MCF-7 cells cultured in phenol red-free DMEM + 10% charcoal-stripped fetal bovine serum, Harrill Lab (AID 2283980; active = hit-call score of the fitted dose curve at least 0.9, where 1 is the maximum; inactive = score below 0.9)
# Procedure, shortened: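 Propidium iodide exclusion imaged at 24 h after dosing scores viability; cells were MCF-7 grown in phenol red-free DMEM plus 10% charcoal-stripped serum, tested in eight concentrations, fitted in both directions against DMSO.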
# [4] = CCTE_Harrill_HTTr_Apoptosis_DMEM_6hr: (Pilot) CCTE's 6-hour Apoptosis Assessment for the High-Throughput Transcriptomics (HTTr) Platform, in MCF-7 cells cultured in DMEM + 10% fetal bovine serum, Harrill Lab (AID 2283981; active = hit-call score of the fitted dose curve at least 0.9, where 1 is the maximum; inactive = score below 0.9)
# Procedure, shortened: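 MCF-7 cells grown in DMEM + 10% FBS were exposed for 6 hours to an eight-point dilution series. CellEvent Caspase 3/7 Green signal was imaged; activity fitted bidirectionally against DMSO.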
# [5] = CCTE_Harrill_HTTr_Apoptosis_DMEM_12hr: (Pilot) CCTE's 12-hour Apoptosis Assessment for the High-Throughput Transcriptomics (HTTr) Platform, in MCF-7 cells cultured in DMEM + 10% fetal bovine serum, Harrill Lab (AID 2283982; active = hit-call score of the fitted dose curve at least 0.9, where 1 is the maximum; inactive = score below 0.9)
# Procedure, shortened: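 Caspase-3/7 activity was measured by high-content imaging (CellEvent Caspase 3/7 Green) after a 12-hour exposure of MCF-7 cells grown in DMEM with 10% FBS. Eight-point concentration series, fitted bidirectionally against vehicle.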
# [6] = CCTE_Harrill_HTTr_Apoptosis_DMEM_24hr: (Pilot) CCTE's 24-hour Apoptosis Assessment for the High-Throughput Transcriptomics (HTTr) Platform, in MCF-7 cells cultured in DMEM + 10% fetal bovine serum, Harrill Lab (AID 2283983; active = hit-call score of the fitted dose curve at least 0.9, where 1 is the maximum; inactive = score below 0.9)
# Procedure, shortened: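 Caspase-3/7 activity read by high-content imaging (CellEvent Green reagent) 24 h after dosing. MCF-7 cells grown in DMEM with 10% FBS received an eight-point concentration series; fits were bidirectional versus DMSO.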
# [7] = CCTE_Harrill_HTTr_Apoptosis_PRF_DMEM_6hr: (Pilot) CCTE's 6-hour Apoptosis Assessment for the High-Throughput Transcriptomics (HTTr) Platform, in MCF-7 cells cultured phenol red-free DMEM + 10% charcoal-stripped fetal bovine serum, Harrill Lab (AID 2283984; active = hit-call score of the fitted dose curve at least 0.9, where 1 is the maximum; inactive = score below 0.9)
# Procedure, shortened: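 Caspase-3/7 activity (CellEvent Green) read by high-content imaging 6 h after dosing, eight concentrations. Cells: MCF-7, phenol red-free DMEM with 10% charcoal-stripped serum. Curves fit both directions against DMSO.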
# [8] = CCTE_Harrill_HTTr_Apoptosis_PRF_DMEM_12hr: (Pilot) CCTE's 12-hour Apoptosis Assessment for the High-Throughput Transcriptomics (HTTr) Platform, in MCF-7 cells cultured in phenol red-free DMEM + 10% charcoal-stripped fetal bovine serum, Harrill Lab (AID 2283985; active = hit-call score of the fitted dose curve at least 0.9, where 1 is the maximum; inactive = score below 0.9)
# Procedure, shortened: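 Caspase-3/7 activity by CellEvent Green high content imaging after 12 h compound exposure (eight concentrations) in MCF-7 grown in phenol red-free DMEM plus 10% charcoal-stripped serum; DMSO as baseline.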
# [9] = CCTE_Harrill_HTTr_Apoptosis_PRF_DMEM_24hr: (Pilot) CCTE's 24-hour Apoptosis Assessment for the High-Throughput Transcriptomics (HTTr) Platform, in MCF-7 cells cultured in phenol red-free DMEM + 10% charcoal-stripped fetal bovine serum, Harrill Lab (AID 2283986; active = hit-call score of the fitted dose curve at least 0.9, where 1 is the maximum; inactive = score below 0.9)
# Procedure, shortened: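 Eight concentrations tested for 24 h on MCF-7 grown in charcoal-stripped serum, phenol red-free DMEM. High content imaging of CellEvent Caspase 3/7 Green signal gives apoptosis read-out, fitted both ways relative to DMSO.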
# Nucleoli Translocation, AR (gene 367), sequence (P10275 whole entry, looked up, the tested form may be a part): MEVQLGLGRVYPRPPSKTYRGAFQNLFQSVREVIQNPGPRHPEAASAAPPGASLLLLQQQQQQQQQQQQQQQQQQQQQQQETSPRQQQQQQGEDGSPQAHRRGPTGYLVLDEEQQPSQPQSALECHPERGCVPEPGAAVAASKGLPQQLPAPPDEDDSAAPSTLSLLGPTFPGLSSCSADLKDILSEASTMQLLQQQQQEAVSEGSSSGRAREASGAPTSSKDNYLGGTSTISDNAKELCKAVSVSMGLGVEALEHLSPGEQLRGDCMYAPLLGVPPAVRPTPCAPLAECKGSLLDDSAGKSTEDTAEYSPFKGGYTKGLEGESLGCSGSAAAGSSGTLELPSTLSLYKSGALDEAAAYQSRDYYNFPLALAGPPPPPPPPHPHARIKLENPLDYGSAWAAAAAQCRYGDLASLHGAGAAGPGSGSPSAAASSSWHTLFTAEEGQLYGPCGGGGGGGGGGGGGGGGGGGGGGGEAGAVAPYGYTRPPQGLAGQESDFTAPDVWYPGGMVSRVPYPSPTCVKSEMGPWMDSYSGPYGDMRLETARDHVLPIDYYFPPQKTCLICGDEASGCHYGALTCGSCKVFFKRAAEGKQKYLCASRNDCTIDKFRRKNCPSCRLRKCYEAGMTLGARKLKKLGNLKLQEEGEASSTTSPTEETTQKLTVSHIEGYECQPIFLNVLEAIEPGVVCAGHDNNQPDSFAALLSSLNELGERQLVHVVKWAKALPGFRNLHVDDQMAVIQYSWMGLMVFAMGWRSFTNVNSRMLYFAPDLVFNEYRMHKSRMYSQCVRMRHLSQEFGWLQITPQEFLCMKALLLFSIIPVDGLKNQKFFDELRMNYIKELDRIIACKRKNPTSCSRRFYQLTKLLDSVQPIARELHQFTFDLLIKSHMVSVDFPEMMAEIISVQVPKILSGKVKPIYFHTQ
smiles,measurement,setting,value
Nc1ccc([N+](=O)[O-])cc1,outcome,[1],inactive
CN(C)c1ccc(C(=O)c2ccc(N(C)C)cc2)cc1,outcome,[2],inactive
CCNS(=O)(=O)C(F)(F)C(F)(F)C(F)(F)C(F)(F)C(F)(F)C(F)(F)C(F)(F)C(F)(F)F,outcome,[1],inactive
CO[C@@H]1[C@H](OC(=O)NC(=O)CCl)CC[C@]2(CO2)[C@H]1[C@@]1(C)O[C@@H]1CC=C(C)C,AC50,DIO1 (gene 1733),17.8 µM (active)
same,outcome,[1],inactive
COC(=O)Nc1nc2ccccc2[nH]1,outcome,[2],inactive
Cc1cc(N=Nc2ccccc2C)ccc1N,AC50,[1],26.1 µM (active)
CCCCC(CC)COC(=O)c1ccc(C(=O)OCC(CC)CCCC)c(C(=O)OCC(CC)CCCC)c1 (configuration not stated),outcome,[1],inactive
O=C(Nc1ccccc1)c1ccccc1I,outcome,[1],inactive
CNC(=O)Oc1cccc2c1OC(C)(C)C2,outcome,[1],inactive
O=[N+]([O-])C(Br)(CO)CO,AC50,[1],31.8 µM (active)
O=C1CCCO1,outcome,[1],inactive
CC(C)(O)c1cnn2c(-c3ccc(F)c(-c4c(F)cccc4C#N)c3)cnc2n1,outcome,[1],inactive
CCCCCCCCn1sccc1=O,AC50,DIO1 (gene 1733),54 µM (active)
CS(=O)(=O)NC(=O)c1cc(Oc2ccc(C(F)(F)F)cc2Cl)ccc1[N+](=O)[O-],outcome,[3],inactive
same,outcome,[4],inactive
same,outcome,[5],inactive
same,outcome,[6],inactive
same,outcome,[7],inactive
same,outcome,[8],inactive
same,outcome,[9],inactive
CC(C)N(Cc1ccccc1)C(=O)C(C)(C)C,outcome,[1],inactive
COP(=S)(OC)SCN1C(=O)c2ccccc2C1=O,AC50,DIO1 (gene 1733),50.9 µM (active)
Nc1ccc(Cl)cc1N,outcome,[1],inactive
CN(C)[C@@H]1C(=O)C(C(N)=O)=C(O)[C@@]2(O)C(=O)C3=C(O)c4c(O)cccc4[C@@](C)(O)[C@H]3C[C@@H]12,AC50,DIO1 (gene 1733),56.9 µM (active)
Oc1ccc2ccc3cccc4ccc1c2c34,AC50,DIO1 (gene 1733),100 µM (active)
CC(C)(OOC(C)(C)c1ccccc1)c1ccccc1,AC50,[1],38.5 µM (active)
